Assay results from the supplement of paper PMC9262897, “Low-cost anti-mycobacterial drug discovery using engineered E. coli” (Nature Communications, 2022).
Where a name gives a salt, the structure may show the parent alone. ± gives the standard deviation of the averaged measurements.

Tested on: E. coli TESEC Mtb Alr
Assay: growth (OD600 after 10 h); higher = more growth (less inhibition)
Details: compound 0.1 mM
Experimental: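 TESEC Mtb Alr E. coli, or the Alr+ wild-type control, in 384-well plates with Prestwick library compounds at 0.1 mM and 1% DMSO, across arabinose induction levels of 1E3 to 1E7 nM. Growth is read as OD600 after 10 h at 37 °C in triplicate biological replicates.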

[1] = arabinose 1000 nM, raw OD600 reference: median of DMSO wells 0.294, cell-free background 0.041
[2] = arabinose 10000 nM, raw OD600 reference: median of DMSO wells 0.264, cell-free background 0.041
[3] = arabinose 100000 nM, raw OD600 reference: median of DMSO wells 0.201, cell-free background 0.041
[4] = arabinose 1000000 nM, raw OD600 reference: median of DMSO wells 0.193, cell-free background 0.041
[5] = arabinose 10000000 nM, raw OD600 reference: median of DMSO wells 0.146, cell-free background 0.041

SMILES | growth [1] | growth [2] | growth [3] | growth [4] | growth [5]
CC(=O)OC(C)C[N+](C)(C)C (stereo not given) [Methacholine chloride] | 0.282 ± 0.0064 | 0.269 ± 0.0094 | 0.171 ± 0.011 | 0.187 ± 0.0089 | 0.134 ± 0.0072
Cc1c(Cl)cccc1Nc1ncccc1C(=O)O [Clonixin Lysinate] | 0.207 ± 0.0063 | 0.155 ± 0.0017 | 0.173 ± 0.0047 | 0.0952 ± 0.0017 | 0.15 ± 0.0047
CCC1(c2ccccc2)NC(=O)N(C)C1=O (stereo not given) [Mephenytoin] | 0.299 ± 0.0081 | 0.287 ± 0.011 | 0.201 ± 0.014 | 0.204 ± 0.013 | 0.152 ± 0.0052
CCCCc1cc2ccccc2c(OCCN(C)C)n1 [Dimethisoquin hydrochloride] | 0.182 ± 0.0035 | 0.162 ± 0.0045 | 0.199 ± 0.0029 | 0.0689 ± 0.0025 | 0.1567 ± 0.0013
CCSc1ccc2c(c1)N(CCCN1CCN(C)CC1)c1ccccc1S2 [Thiethylperazine dimalate] | 0.0413 ± 0.0013 | 0.0405 ± 0.0005 | 0.0425 ± 0.002 | 0.03993 ± 0.00021 | 0.0411 ± 0.00055
O=C(Nc1cccc2c(=O)cc(-c3nnn[nH]3)oc12)c1ccc(OCCCCc2ccccc2)cc1 [Pranlukast] | 0.238 ± 0.0077 | 0.196 ± 0.0094 | 0.227 ± 0.0058 | 0.144 ± 0.0097 | 0.178 ± 0.0095
CC(=O)Oc1cc(C(F)(F)F)ccc1C(=O)O [Triflusal] | 0.275 ± 0.0064 | 0.259 ± 0.0086 | 0.186 ± 0.019 | 0.177 ± 0.0042 | 0.14 ± 0.004
C1CCC(C(CC2CCCCN2)C2CCCCC2)CC1 (stereo not given) [Perhexiline maleate] | 0.0389 ± 0.00046 | 0.03913 ± 0.00021 | 0.0407 ± 0.00064 | 0.03897 ± 0.00023 | 0.0389 ± 0.0004
